These results are taken from PubChem BioAssay (EPA / NIEHS).

Several values for one entry are separate records, joined by “and”; a condition that tells them apart may be missing. Equal entries are not always repeated. Some structures have more than one record in an assay (separate samples or runs), and their calls can disagree. Activity calls are given as the source filed them. Rule for the calls: active = hit-call score of the fitted dose curve at least 0.9, where 1 is the maximum; inactive = score below 0.9.

Test [1] is described as follows: BSK_MyoF_SRB: Viability Assessment in the BioMAP Diversity Plus: MyoF Assay (AID 2284267).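 Note: total protein by SRB absorbance in parallel cultures as cytotoxicity measure; cells assessed 24 h after compound addition.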 The note with it: primary human lung fibroblasts. In a few lines:
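In this viability endpoint, fibroblasts from human lung are treated for 24 h, TCA-fixed, SRB-stained (0.1%) and read at 560 nm. Gain of signal relative to DMSO defines activity.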

Read-out in test [2]: Matrix Metallopeptidase 1 (MMP1), MMP1 (gene 4312)
Briefly: BSK_MyoF_MMP1: BioMAP Diversity Plus: MyoF Assay for Matrix Metallopeptidase 1 (MMP1) Biomarker Activity (AID 2284268). Conditions: primary human lung fibroblasts. In a few lines: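 Human lung fibroblast primary cells; MMP1 measured by ELISA 24 h after dosing, fitted in the positive direction relative to DMSO. Parallel SRB staining (0.1%, after 10% TCA fixation, 560 nm) assesses overt cytotoxicity.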

Read-out in test [3]: TIMP metallopeptidase inhibitor 1 (TIMP1), TIMP1 (gene 7076)
Briefly: BSK_MyoF_TIMP1: BioMAP Diversity Plus: MyoF Assay for TIMP metallopeptidase inhibitor 1 (TIMP1) Biomarker Activity (AID 2284269). Conditions: primary human lung fibroblasts. In a few lines:
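Primary human lung fibroblasts, MyoF multiplex system; chemical exposure 24 h; TIMP-1 by ELISA; positive fitting direction vs DMSO control.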

Read-out in test [4]: Matrix Metallopeptidase 1 (MMP1), MMP1 (gene 4312)
Put plainly: BSK_BF4T_MMP1: BioMAP Diversity Plus: BF4T Assay for Matrix Metallopeptidase 1 (MMP1) Biomarker Activity (AID 2284270). The note with it: primary human bronchial epithelial cells with fibroblasts. In short, it runs like this: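 MMP-1 quantified by ELISA in primary human bronchial epithelial/dermal fibroblast co-cultures, 24 hours post-dosing, with DMSO as baseline; parallel sulforhodamine B staining (560 nm) tracks overt cytotoxicity.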

Read-out in test [5]: Matrix Metallopeptidase 3 (MMP3), MMP3 (gene 4314)
Briefly: BSK_BF4T_MMP3: BioMAP Diversity Plus: BF4T Assay for Matrix Metallopeptidase 3 (MMP3) Biomarker Activity (AID 2284271). The note with it: primary human bronchial epithelial cells with fibroblasts. In short, it runs like this:
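MMP-3 level read by ELISA after 24 h chemical exposure of bronchial epithelial cell/dermal fibroblast co-cultures, fitted upward relative to DMSO. Parallel cultures stained with 0.1% SRB after TCA fixation gauge overt cytotoxicity.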

Read-out in test [6]: Tissue plasminogen activator (tPA), PLAT (gene 5327)
Briefly: BSK_BF4T_tPA: BioMAP Diversity Plus: BF4T Assay for Tissue plasminogen activator (tPA) Biomarker Activity (AID 2284272). Conditions: primary human bronchial epithelial cells with fibroblasts. In short, it runs like this:
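tPA level quantified by ELISA at 24 h post-treatment in bronchial epithelial/dermal fibroblast co-cultures, gain of signal scored against DMSO baseline. Parallel cultures stained with 0.1% SRB (560 nm) to flag overt cytotoxicity.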

Read-out in test [7]: Plasminogen Activator Inhibitor-1 (PAI1), SERPINE1 (gene 5054)
Briefly: BSK_BF4T_PAI1: BioMAP Diversity Plus: BF4T Assay for Plasminogen Activator Inhibitor-1 (PAI1) Biomarker Activity (AID 2284273). The note with it: primary human bronchial epithelial cells with fibroblasts. In a few lines: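 PAI-1 levels quantified by ELISA 24 h post-dosing in bronchial epithelial cell plus dermal fibroblast cultures. Signal gain referenced to DMSO baseline. Sulforhodamine B total-protein staining of parallel wells checked cytotoxicity.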

Test [8] can be described thus: BSK_BF4T_SRB: Viability Assessment in the BioMAP Diversity Plus: BF4T Assay (AID 2284274).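 Note: measured 24 h after compound addition.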 Conditions: primary human bronchial epithelial cells with fibroblasts. In a few lines: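 Cytotoxicity measured as total protein: cells fixed with 10% TCA, stained with 0.1% SRB, read at 560 nm. Bronchial epithelial/dermal fibroblast co-culture, 24 h after dosing, with positive-direction fitting relative to DMSO.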

Read-out in test [9]: urokinase Plasminogen Activator (uPA), PLAU (gene 5328)
Briefly: BSK_BF4T_uPA: BioMAP Diversity Plus: BF4T Assay for urokinase Plasminogen Activator (uPA) Biomarker Activity (AID 2284275). Conditions: primary human bronchial epithelial cells with fibroblasts. In a few lines:
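uPA levels measured by ELISA at 24 hours in BF4T cultures (bronchial epithelial cells plus dermal fibroblasts) and compared with DMSO; cytotoxicity tracked in parallel cultures by sulforhodamine B staining.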

Read-out in test [10]: Matrix Metallopeptidase 9 (MMP9), MMP9 (gene 4318)
Put plainly: BSK_BF4T_MMP9: BioMAP Diversity Plus: BF4T Assay for Matrix Metallopeptidase 9 (MMP9) Biomarker Activity (AID 2284276). The note with it: primary human bronchial epithelial cells with fibroblasts. The procedure: BSK_BF4T is a cell-based, multiplexed-readout assay that uses bronchial epithelial cells and dermal fibroblasts, a human vascular primary cell, with measurements taken at 24 hours after chemical dosing in a microplate: 96-well plate.BSK_BF4T_MMP9 is an assay component measured in the BSK_BF4T assay. It measures MMP-9 antibody related to regulation of gene expression using ELISA technology.Data from the assay component BSK_BF4T_MMP9 was analyzed at the endpoint, BSK_BF4T_MMP9, in the positive analysis fitting direction relative to DMSO as the negative control and baseline of activity. Using a type of binding reporter, gain or loss-of-signal activity can be used to understand protein changes. […]
The levels of cell surface (or secreted, indicated by the prefix "s") biomarker endpoints were measured by ELISA. Overt cytotoxicity to cells in confluent adherent cultures (all systems other than the BT system) was assessed by measuring total protein levels using sulforhodamine B (SRB) staining in parallel cultures at the time of biomarker measurements, indicated as SRB endpoints. For proliferation assays for adherent cell types, individual cell types are cultured at sub-confluence and relative cell numbers quantified by SRB staining at time points optimized for each system (48 h: 3C and CASM3C systems; 72 h: BT and HDF3CGF systems; 96 h: SAg system). […] Plates were read after 6 h.

In general, AC50 refers to the concentration at which the activity in the assay is half-maximal. For `CCNS(=O)(=O)C(F)(F)C(F)(F)C(F)(F)C(F)(F)C(F)(F)C(F)(F)C(F)(F)C(F)(F)F`, the AC50 is 48.8 µM (active) and 50.9 µM (active) in test [1]; 38.9 µM (active) and 31.6 µM (active) in test [3]; 30 µM (active) in test [4]; 7.68 µM (active) and 8.65 µM (active) in test [6]; 41.2 µM (active) in test [7]; 44.7 µM (active) and 41.4 µM (active) in test [8]. The AC50 in test [9] was 47.3 µM (active); in [10], 30 µM (active) and 39.9 µM (active). Moreover, the result in test [2], in test [5], in test [7] and in test [9] was inactive.
